Rows were chosen to be rich in hits. Some 18% of all compounds tested hit in one or more screens of this group.
TDP1 block: TDP1 (human) enzyme inhibition; Q9NUW8; recombinant TDP1, AlphaScreen DNA substrate cleavage; Potency, µM (series often up to 130 µM), for inactives: top-dose activity change, negative = inhibition, most hits filed as inhibitors; 350,000 compounds, 0.28% hits; AID 485290; also: potency is read from the fitted curve at half-maximal effect; % is scaled to controls: 0 for no effect and ±100 for the full control effect; nearly all actives have a fitted effect of over 40% in size
Target sequence (Q9NUW8 whole entry, looked up): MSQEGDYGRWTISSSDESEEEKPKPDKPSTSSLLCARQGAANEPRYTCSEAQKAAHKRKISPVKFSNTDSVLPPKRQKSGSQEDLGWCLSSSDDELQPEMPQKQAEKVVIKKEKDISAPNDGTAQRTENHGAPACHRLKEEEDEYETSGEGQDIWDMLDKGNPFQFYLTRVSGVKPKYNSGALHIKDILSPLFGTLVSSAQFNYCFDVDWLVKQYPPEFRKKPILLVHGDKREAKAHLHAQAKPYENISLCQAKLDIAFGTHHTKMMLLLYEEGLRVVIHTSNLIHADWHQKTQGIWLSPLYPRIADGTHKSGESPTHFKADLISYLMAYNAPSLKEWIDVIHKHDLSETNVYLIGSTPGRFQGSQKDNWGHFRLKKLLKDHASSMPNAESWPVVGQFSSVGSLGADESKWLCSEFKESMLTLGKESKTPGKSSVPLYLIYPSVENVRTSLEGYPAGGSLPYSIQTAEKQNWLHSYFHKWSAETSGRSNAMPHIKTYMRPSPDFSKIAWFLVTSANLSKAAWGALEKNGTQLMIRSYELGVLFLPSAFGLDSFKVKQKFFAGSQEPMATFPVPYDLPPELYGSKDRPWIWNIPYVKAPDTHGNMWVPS
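Tdp1 1 nM final; 15 min RT w/ cpd; substrate 15 nM, 5 min; beads 10 ug/ml, 10 min; AlphaScreen read. Neg ctrl: no enzyme.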
DT40 TDP1 CPT: DT40-hTDP1 cell growth loss with CPT; 420,000 compounds, 12% hits; AID 686979; Potency, µM (highest dose often 46.2 µM), inactives show top-dose activity change, negative = growth inhibition, actives largely listed as inhibitors; chicken DT40 Tdp1-/-;hTDP1 cells + 20 nM CPT, ATP luminescence, 48 h; also: potency is read from the fitted curve at half-maximal effect; % is scaled to controls: 0 for no effect and ±100 for the full control effect; nearly all actives have a fitted effect of over 55% in size
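Chicken DT40 Tdp1-/- cells complemented with human TDP1, 400 cells/well, exposed to compounds plus 20 nM camptothecin for at least 48 h at 37 C; viability read as ATP content by CellTiter-Glo luminescence.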
DT40 TDP1 no CPT: qHTS for Inhibitors of human tyrosyl-DNA phosphodiesterase 1 (TDP1): qHTS in cells in absence of CPT; DT40 Tdp1-/- hTDP1 cells, no CPT, ATP luminescence, 48 h; Potency, µM (titrated, usually from 46.2 µM), inactives show at the highest dose activity change, negative = growth inhibition, usual class: inhibitors; 420,000 compounds, 15% hits; also: potency is read from the fitted curve at half-maximal effect; % is scaled to controls: 0 for no effect and ±100 for the full control effect; nearly all actives have a fitted effect of over 55% in size
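Luminescent ATP content (CellTiter-Glo) served as the growth readout. Knockout chicken DT40 cells expressing human TDP1 were exposed to compounds without camptothecin for a minimum 48 hr at 37 °C.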
HepG2 tox: kills HepG2 cells in TGF-b inhibitor counter-screen | HepG2 CAGA-GFP viability, ATP luminescence, 18 h | Potency, µM (top dose mostly 46.1 µM), for inactives: at the top dose activity change, negative = cytotoxicity, hits mostly cytotoxic | 410,000 compounds, 0.76% hits | AID 588856; also: potency is read from the fitted curve at half-maximal effect
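HepG2 CAGA-GFP cells (1000/well, DMEM with 1% FBS) received compound, then TGF-beta at 500 pg/mL final, and were incubated 18 hours at 37 degrees C. Viability was read by CellTiter-Glo luminescence. Media-only wells were set as complete cell-killing and DMSO as no toxicity.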
TGFb inhibitor: inhibitors of TGF-b signaling; HepG2 CAGA-GFP TGF-b/SMAD3 reporter, GFP fluorescence, 18 h; TGF-beta stimulated, 500 pg/mL final; Potency, µM (highest dose often 46.1 µM), for inactives: top-dose activity, negative = inhibition, usual class: inhibitors; 410,000 compounds, 1.2% hits; also: potency is read from the fitted curve at half-maximal effect; % is scaled to controls: 0 for no effect and ±100 for the full control effect; nearly all actives have a fitted effect of over 65% in size
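HEPG2 CAGA-GFP, 1000 cells/well; 2 h settle, 37 C; cpd via pin tool; TGF-b 500 pg/mL final; 18 h, 37 C; GFP imaging ex488/em500-530; %Activity normalised to -TGF-b and +DMSO controls; CRC fit, curve class.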
IL1B secr inh: inflammasome signaling inhibition, IL-1 beta readout; THP-1 LPS/ATP IL-1B secretion, AlphaLISA, 16 h; stronger effect = lower value; activity change, % at 57.5 µM; 360,000 compounds, 4.7% hits; AID 743279; in the data active = activity change below about -50%; inconclusive = mostly about -30% to -49%; also: % is scaled to controls: 0 for no effect and ±100 for the full control effect
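Secreted IL-1B measured by AlphaLISA bead assay after 16 h compound exposure of THP-1 cells; compounds (final up to 57.5 uM) added 1 h before LPS (250 ng/mL) and ATP (1.25 mM) stimulation; lower signal means less secretion.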
* = called active by the depositor; i = inactive; ? = inconclusive; / = no result given; [ ] = another dose, or the depositor's remark. Unless noted, calls follow the shape of the dose curve; as a rule, active = well fitted curve in the direction sought with a large enough effect; inconclusive = small, poorly fitted or top-dose-only effect, or another doubt; inactive = no such curve, though single readings can be large; an effect the other way counts as inactive or inconclusive.

SMILES	TDP1 block	DT40 TDP1 CPT	DT40 TDP1 no CPT	HepG2 tox	TGFb inhibitor	IL1B secr inh
CC1CCCCN1C(=O)c1cc2nc(-c3ccccc3)cc(-c3ccccc3)n2n1 (centres undefined)	-9%[56.1 µM]	16µM*	23µM*	-6%	?	-61*
S=C(NCCCc1cnc[nH]1)NCCCN(CCc1ccc(Cl)cc1)c1ccc(Br)cn1	/	?	?	10µM*	?	/
Cc1ccc(NC(=S)N(CCCN2CCOCC2)Cc2ccco2)cc1	2%	-2%	5%	2%	-5%	-20
N#Cc1ccccc1OCC(=O)NNC(=O)CCNC(=O)c1ccccc1	0%	8%	?	-3%	-3%	5
Cc1cc2c(cc1C)CSC(c1ccccc1O)SC2	6%	?	?	-105%	16µM*	-15
CCCCOC(=O)/C=C\C(=O)OCCCC	/	-26%	-19%	-2%	5%	-2
CCc1ccc(CNC(=O)CN2C(=O)c3cccnc3Oc3ccc(Cl)cc32)cc1	-5%	?	16µM*	-24%	0%	/
Cc1ccc(Sc2ncccc2C(=O)NCC(c2ccc(F)cc2)N2CCOCC2)c(C)c1 (centres undefined)	0%	15µM*	?	-16%	-3%	-5
CC(C)(C)c1ccc(C(=O)NC(Cc2c[nH]c3ccccc23)C(=O)OCC(=O)c2ccc(Br)cc2)cc1 (centres undefined)	6%	-8%	?	-30%	-3%	/
CCOc1cc(C#N)c(NC(=O)c2cccnc2Cl)cc1OCC	-2%	4%	-4%	-17%	-9%	3
Cc1ccc(OCC(=O)N2CCc3ccccc3C2)c([N+](=O)[O-])n1	0%	3%	14%	-6%	3%	-17
Cc1ccc2nc(N(CCN3CCOCC3)C(=O)CCS(=O)(=O)c3ccccc3)sc2c1	-1%	12µM*	12µM*	-46%	?	?
COc1cc(OC)cc(-c2nnc(SCc3c(F)cccc3Cl)o2)c1	-7%	?	23µM*	-32%	6%	-60*
C=CCN(c1ccccc1)S(=O)(=O)c1cccc(C(=O)NC2CCN(Cc3ccccc3)CC2)c1	-16%[0.505 µM]	13µM*	18µM*	-22%	?	-54*
O=C1CCC(C(=O)N2CCCC(Nc3ccc(F)cc3)C2)=NN1 (centres undefined)	3%[56.1 µM]	1%	3%	-17%	0%	i
Cc1ccc(C)c(S(=O)(=O)N2CCN(CC(=O)NC(=O)NCc3ccco3)CC2)c1	3%	-16%	?	-18%	-7%	-7
Nc1ccc(O)cc1	15%	7.7µM*	12µM*	14µM*	4.5µM*	/
COc1ccc(-c2c(-c3ccsc3)oc3ccc(N4CCOCC4)cc23)cn1	/	?	16µM*	-17%	-10%	-11
O=C(Nc1cccc(OC(F)(F)F)c1)[C@@H]1O[C@H](CO)[C@H](O)[C@H](O)[C@H]1O	/	8%	-2%	1%	7%	18
CCN(C(=O)CCc1ccccc1)C1CCCCC1	-3%	?	?	-35%	?	-12
CC(C)c1cn(CC[C@@H]2CC[C@H](NS(=O)(=O)c3ccc(F)cc3)[C@@H](CO)O2)nn1	/	22%	-4%	/	/	16
Cc1ccc2[nH]cc(C(c3ccccc3)c3ccc(C)s3)c2c1 (centres undefined)	9%	?	18µM*	11µM*	13µM*	/
Cc1noc(C)c1COC(=O)c1cnc(Cl)c(Cl)c1	/	22%	16%	20%	3%	-54*
Cc1ccc(-n2c(C)c(C)c3c(NCCN(C)C)ncnc32)cc1	/	?	-21%	-22%	-3%	?
CO[C@H]1[C@H](NC(=O)c2ccsc2)c2ccccc2C12CCN(Cc1cnn(C)c1C)CC2	/	13%[9.04 µM]	-13%	/	/	/
SMILES	TDP1 block	DT40 TDP1 CPT	DT40 TDP1 no CPT	HepG2 tox	TGFb inhibitor	IL1B secr inh
CCOc1ccc(-c2cn3c(n2)sc2cc(C(=O)NCCCN(CC)CC)ccc23)cc1	1%	0.73µM*	0.82µM*	10µM*	?	/
Cc1cc(NC(=O)COc2ccccc2)ccc1Cl	-6%	-8%	-14%	-1%	-8%	-13
CC(C)(C)OC(=O)C[C@@H]1C/C=C\C[C@H](CC(=O)N(CCO)Cc2ccccc2)C(=O)N2CCC[C@H]2COC1=O	0%	?	?	-21%	-3%	-2
CCOC(=O)c1c(NC(=O)CN2CCN(S(=O)(=O)c3cc(Cl)ccc3Cl)CC2)sc(C(=O)N(C)C)c1C	/	16µM*	?	-1%	10µM*	-21
O=C(Nc1cc(Cl)ccc1-n1cncn1)c1ccc([N+](=O)[O-])o1	2%[0.505 µM]	7.3µM*	10µM*	-21%	0%	-65*
O=C(Nc1cccc(C(F)(F)F)c1)C1CCN(S(=O)(=O)c2cccc3nsnc23)CC1	9%	23µM*	23µM*	-79%	?	/
COC(=O)[C@H](Cc1ccc(O)cc1)NC(=O)Cn1cnc(C(=O)Nc2ccc(C)c(C)c2)n1	0%[56.1 µM]	-17%	-21%	-30%	-3%	24
CNC(=O)C1CCN(c2nc3ccccc3nc2C(F)(F)F)CC1	3%	?	?	-21%	?	/
COc1cc(C(c2c(O)cc(C)[nH]c2=O)c2c(O)cc(C)[nH]c2=O)ccc1O	/	-10%	-10%	-1%	1%	3
COc1cc(-c2nnc(SCC(=O)Nc3ccc(F)c(Cl)c3)o2)cc(OC)c1OC	6%	-4%	3%	-28%	-4%	/
Cc1[nH][nH]c(=O)c1C(c1ccc(-c2ccc(Cl)c(Cl)c2)o1)c1c(C)[nH][nH]c1=O	13%	3.3µM*	2.6µM*	-35%	?	-22
CNc1cc(-c2ccc(OC)c(OC)c2)ncn1	/	?	-26%	-29%	21%	15
Cc1ccc(C)c(C(=O)COc2ccc(C)nc2[N+](=O)[O-])c1	-2%	7.3µM*	15µM*	-39%	?	42
COc1ccccc1NC(=S)N1CCN(Cc2ccccc2)CC1	8%	?	?	-8%	8%	-15
Cc1ccc(S(=O)(=O)/N=C2\C=C(Nc3cccc(C(=O)O)c3)C(=O)c3ccccc32)cc1	11%	?	?	-111%	13µM*	-93*
